Source: ChEMBL document CHEMBL2218924, “A broad activity screen in support of a chemogenomic map for kinase signalling research and drug discovery” (Biochem J, 2013)

Legend:
[1] = biological target: Serine/threonine-protein kinase MRCK beta (Homo sapiens) (UniProt Q9Y5S2); details: at 1 µM
[2] = biological target: Serine/threonine-protein kinase MRCK beta (Homo sapiens) (UniProt Q9Y5S2); details: at 10 µM
[3] = biological target: Ribosomal protein S6 kinase alpha-5 (Homo sapiens) (UniProt O75582); details: at 1 µM
Ribosomal protein S6 kinase alpha-5 (Homo sapiens), sequence (O75582 whole entry, looked up): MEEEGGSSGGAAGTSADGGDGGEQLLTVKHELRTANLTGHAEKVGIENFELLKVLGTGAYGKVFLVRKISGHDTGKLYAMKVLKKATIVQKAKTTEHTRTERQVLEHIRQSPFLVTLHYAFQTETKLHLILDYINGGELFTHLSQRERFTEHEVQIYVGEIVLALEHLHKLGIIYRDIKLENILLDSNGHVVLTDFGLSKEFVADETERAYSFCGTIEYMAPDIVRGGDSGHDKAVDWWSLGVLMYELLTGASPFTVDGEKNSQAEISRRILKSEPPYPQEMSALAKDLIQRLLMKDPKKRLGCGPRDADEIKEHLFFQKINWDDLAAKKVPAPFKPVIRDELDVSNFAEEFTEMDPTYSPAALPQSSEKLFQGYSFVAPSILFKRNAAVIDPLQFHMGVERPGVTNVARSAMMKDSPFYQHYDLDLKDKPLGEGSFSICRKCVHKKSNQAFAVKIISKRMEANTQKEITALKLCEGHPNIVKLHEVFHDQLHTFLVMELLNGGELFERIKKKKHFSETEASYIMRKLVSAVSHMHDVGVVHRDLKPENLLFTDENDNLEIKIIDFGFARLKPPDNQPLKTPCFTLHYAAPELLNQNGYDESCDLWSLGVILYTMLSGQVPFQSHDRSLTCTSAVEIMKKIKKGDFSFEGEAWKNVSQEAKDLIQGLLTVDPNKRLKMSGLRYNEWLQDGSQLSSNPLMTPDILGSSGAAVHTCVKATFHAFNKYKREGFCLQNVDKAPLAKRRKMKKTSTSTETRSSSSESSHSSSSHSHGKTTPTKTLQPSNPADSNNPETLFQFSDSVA

[4] = biological target: Ribosomal protein S6 kinase alpha-5 (Homo sapiens) (UniProt O75582); details: at 10 µM
[5] = biological target: Ribosomal protein S6 kinase alpha-4 (Homo sapiens) (UniProt O75676); details: at 1 µM
Ribosomal protein S6 kinase alpha-4 (Homo sapiens), sequence (O75676 whole entry, looked up): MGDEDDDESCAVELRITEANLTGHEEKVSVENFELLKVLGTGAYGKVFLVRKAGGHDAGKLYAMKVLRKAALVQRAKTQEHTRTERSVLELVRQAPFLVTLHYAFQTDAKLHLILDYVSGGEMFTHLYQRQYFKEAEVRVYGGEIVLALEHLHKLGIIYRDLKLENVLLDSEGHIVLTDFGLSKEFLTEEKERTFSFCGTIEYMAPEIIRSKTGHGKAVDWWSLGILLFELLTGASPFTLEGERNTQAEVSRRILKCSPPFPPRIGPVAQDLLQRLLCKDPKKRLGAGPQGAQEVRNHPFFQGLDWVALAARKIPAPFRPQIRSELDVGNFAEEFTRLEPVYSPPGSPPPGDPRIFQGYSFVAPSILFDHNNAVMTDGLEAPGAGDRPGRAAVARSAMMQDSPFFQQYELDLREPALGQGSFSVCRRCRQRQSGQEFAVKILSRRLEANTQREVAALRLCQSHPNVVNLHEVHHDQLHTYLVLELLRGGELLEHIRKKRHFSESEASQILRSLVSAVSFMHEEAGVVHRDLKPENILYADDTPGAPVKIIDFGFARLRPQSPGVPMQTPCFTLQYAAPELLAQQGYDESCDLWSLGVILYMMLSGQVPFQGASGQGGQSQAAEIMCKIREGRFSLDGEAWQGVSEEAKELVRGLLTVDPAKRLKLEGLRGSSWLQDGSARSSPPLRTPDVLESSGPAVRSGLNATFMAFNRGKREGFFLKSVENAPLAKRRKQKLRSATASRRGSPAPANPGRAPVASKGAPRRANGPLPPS

[6] = biological target: Ribosomal protein S6 kinase alpha-4 (Homo sapiens) (UniProt O75676); details: at 10 µM
[7] = biological target: SRSF protein kinase 3 (Homo sapiens) (UniProt Q9UPE1); details: at 1 µM
SRSF protein kinase 3 (Homo sapiens), sequence (Q9UPE1 whole entry): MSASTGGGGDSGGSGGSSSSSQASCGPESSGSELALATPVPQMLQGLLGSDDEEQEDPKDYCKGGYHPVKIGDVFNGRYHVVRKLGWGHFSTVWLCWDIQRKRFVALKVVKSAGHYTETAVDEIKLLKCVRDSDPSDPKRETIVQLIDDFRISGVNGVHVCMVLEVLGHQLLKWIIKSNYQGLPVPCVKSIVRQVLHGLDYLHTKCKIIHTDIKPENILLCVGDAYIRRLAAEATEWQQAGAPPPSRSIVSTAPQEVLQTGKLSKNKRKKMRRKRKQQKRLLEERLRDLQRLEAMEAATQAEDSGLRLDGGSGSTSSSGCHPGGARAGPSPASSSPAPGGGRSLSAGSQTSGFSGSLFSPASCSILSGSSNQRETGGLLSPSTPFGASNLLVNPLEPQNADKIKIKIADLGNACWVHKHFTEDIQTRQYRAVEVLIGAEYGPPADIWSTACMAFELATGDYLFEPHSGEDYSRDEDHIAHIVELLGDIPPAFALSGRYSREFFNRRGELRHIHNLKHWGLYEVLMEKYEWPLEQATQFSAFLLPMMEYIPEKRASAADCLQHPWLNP

[8] = biological target: SRSF protein kinase 3 (Homo sapiens) (UniProt Q9UPE1); details: at 10 µM
[9] = biological target: T1, Serine/threonine-protein kinase 4 (Homo sapiens) (UniProt Q13043); details: at 10 µM
T1 sequence (whole entry): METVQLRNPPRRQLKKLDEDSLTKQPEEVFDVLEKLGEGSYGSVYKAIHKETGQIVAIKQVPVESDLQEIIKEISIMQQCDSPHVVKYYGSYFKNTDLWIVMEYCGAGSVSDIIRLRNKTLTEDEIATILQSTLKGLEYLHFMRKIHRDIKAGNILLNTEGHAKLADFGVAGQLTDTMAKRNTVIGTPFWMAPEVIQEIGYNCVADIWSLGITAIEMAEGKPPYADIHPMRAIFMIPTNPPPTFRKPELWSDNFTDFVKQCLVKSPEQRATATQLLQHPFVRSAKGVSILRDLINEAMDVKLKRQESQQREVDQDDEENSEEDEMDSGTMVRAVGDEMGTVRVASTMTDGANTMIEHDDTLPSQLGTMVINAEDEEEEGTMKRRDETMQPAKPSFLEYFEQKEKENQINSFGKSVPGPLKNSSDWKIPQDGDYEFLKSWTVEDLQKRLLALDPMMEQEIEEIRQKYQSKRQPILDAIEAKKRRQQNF

[10] = biological target: T2, Serine/threonine-protein kinase 3 (Homo sapiens) (UniProt Q13188); details: at 1 µM
T2 sequence (whole entry): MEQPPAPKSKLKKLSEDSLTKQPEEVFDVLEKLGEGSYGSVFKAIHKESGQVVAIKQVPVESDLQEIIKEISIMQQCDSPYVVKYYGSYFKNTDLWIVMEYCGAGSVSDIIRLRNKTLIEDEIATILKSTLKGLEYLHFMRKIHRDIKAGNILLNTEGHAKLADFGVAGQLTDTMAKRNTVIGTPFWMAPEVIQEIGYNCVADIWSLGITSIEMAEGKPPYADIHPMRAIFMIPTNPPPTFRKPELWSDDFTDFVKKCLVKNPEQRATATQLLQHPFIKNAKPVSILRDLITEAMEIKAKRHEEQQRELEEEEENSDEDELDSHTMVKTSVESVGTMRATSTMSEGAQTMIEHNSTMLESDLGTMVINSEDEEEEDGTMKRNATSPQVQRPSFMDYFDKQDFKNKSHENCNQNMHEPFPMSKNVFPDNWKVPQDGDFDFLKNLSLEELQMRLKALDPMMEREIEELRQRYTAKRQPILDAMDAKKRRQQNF

[11] = biological target: T2, Serine/threonine-protein kinase 3 (Homo sapiens); details: at 10 µM
[12] = biological target: Serine/threonine-protein kinase 24 (Homo sapiens) (UniProt Q9Y6E0); details: at 1 µM
Serine/threonine-protein kinase 24 (Homo sapiens), sequence (Q9Y6E0 whole entry, looked up): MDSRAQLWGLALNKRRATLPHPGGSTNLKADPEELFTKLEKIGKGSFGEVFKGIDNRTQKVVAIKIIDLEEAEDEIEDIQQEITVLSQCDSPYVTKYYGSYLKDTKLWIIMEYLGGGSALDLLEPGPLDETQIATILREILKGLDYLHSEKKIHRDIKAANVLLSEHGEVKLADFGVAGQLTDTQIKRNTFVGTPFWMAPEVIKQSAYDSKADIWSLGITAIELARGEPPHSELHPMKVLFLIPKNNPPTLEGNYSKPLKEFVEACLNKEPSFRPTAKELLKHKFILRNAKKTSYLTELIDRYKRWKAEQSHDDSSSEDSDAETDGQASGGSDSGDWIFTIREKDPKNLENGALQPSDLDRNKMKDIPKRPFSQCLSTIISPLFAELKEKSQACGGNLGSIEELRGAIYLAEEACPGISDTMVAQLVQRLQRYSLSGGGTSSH

[13] = biological target: Serine/threonine-protein kinase 24 (Homo sapiens) (UniProt Q9Y6E0); details: at 10 µM
[14] = biological target: T3, Tyrosine-protein kinase Mer (Homo sapiens) (UniProt Q12866); details: at 1 µM
T3 sequence (whole entry): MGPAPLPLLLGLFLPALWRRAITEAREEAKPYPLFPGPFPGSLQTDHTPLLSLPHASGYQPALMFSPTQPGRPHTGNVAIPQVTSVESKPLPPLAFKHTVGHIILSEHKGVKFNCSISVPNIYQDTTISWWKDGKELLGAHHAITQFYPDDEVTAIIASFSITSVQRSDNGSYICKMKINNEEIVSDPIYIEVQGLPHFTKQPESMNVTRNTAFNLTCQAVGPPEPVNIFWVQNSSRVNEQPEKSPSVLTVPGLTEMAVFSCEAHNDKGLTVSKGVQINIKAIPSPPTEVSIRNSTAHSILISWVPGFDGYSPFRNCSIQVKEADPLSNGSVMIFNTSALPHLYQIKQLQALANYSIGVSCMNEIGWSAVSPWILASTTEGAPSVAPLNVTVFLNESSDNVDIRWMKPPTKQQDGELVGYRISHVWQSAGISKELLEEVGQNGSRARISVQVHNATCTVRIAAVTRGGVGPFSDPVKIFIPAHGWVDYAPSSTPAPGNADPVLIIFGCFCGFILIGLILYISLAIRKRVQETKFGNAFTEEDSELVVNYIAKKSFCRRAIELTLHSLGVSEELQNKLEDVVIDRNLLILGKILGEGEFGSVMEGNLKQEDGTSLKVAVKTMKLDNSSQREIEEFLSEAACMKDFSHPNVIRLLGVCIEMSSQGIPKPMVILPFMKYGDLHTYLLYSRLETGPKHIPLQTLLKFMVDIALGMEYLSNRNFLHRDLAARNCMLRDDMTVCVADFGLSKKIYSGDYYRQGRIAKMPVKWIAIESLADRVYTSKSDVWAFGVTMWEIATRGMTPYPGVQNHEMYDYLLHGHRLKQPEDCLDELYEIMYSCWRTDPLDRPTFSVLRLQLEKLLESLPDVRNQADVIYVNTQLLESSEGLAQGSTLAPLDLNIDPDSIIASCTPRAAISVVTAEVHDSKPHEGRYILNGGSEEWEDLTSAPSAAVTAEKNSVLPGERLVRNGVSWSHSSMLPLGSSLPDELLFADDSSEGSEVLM

[15] = biological target: T3, Tyrosine-protein kinase Mer (Homo sapiens); details: at 10 µM
[16] = biological target: Hepatocyte growth factor receptor (Homo sapiens) (UniProt P08581); details: at 1 µM
[17] = biological target: Hepatocyte growth factor receptor (Homo sapiens) (UniProt P08581); details: at 10 µM
[18] = biological target: MAP kinase-interacting serine/threonine-protein kinase 2 (Homo sapiens) (UniProt Q9HBH9); details: at 1 µM
MAP kinase-interacting serine/threonine-protein kinase 2 (Homo sapiens), sequence (Q9HBH9 whole entry, looked up): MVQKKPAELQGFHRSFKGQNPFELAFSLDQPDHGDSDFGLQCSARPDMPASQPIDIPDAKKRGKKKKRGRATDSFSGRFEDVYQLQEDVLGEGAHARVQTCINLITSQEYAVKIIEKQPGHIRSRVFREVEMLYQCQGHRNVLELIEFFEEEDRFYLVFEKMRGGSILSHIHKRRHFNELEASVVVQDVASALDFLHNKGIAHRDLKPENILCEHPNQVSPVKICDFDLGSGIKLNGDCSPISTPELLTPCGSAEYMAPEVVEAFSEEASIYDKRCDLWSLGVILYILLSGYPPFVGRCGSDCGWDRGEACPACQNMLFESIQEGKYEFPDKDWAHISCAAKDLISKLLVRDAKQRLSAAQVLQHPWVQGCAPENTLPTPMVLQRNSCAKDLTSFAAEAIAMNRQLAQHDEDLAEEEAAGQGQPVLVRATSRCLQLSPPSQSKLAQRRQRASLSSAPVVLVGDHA

[19] = biological target: MAP kinase-interacting serine/threonine-protein kinase 2 (Homo sapiens) (UniProt Q9HBH9); details: at 10 µM
[20] = biological target: T1, Serine/threonine-protein kinase 4 (Homo sapiens); details: at 1 µM

Serine/threonine-protein kinase MRCK beta (Homo sapiens), sequence (Q9Y5S2 whole entry): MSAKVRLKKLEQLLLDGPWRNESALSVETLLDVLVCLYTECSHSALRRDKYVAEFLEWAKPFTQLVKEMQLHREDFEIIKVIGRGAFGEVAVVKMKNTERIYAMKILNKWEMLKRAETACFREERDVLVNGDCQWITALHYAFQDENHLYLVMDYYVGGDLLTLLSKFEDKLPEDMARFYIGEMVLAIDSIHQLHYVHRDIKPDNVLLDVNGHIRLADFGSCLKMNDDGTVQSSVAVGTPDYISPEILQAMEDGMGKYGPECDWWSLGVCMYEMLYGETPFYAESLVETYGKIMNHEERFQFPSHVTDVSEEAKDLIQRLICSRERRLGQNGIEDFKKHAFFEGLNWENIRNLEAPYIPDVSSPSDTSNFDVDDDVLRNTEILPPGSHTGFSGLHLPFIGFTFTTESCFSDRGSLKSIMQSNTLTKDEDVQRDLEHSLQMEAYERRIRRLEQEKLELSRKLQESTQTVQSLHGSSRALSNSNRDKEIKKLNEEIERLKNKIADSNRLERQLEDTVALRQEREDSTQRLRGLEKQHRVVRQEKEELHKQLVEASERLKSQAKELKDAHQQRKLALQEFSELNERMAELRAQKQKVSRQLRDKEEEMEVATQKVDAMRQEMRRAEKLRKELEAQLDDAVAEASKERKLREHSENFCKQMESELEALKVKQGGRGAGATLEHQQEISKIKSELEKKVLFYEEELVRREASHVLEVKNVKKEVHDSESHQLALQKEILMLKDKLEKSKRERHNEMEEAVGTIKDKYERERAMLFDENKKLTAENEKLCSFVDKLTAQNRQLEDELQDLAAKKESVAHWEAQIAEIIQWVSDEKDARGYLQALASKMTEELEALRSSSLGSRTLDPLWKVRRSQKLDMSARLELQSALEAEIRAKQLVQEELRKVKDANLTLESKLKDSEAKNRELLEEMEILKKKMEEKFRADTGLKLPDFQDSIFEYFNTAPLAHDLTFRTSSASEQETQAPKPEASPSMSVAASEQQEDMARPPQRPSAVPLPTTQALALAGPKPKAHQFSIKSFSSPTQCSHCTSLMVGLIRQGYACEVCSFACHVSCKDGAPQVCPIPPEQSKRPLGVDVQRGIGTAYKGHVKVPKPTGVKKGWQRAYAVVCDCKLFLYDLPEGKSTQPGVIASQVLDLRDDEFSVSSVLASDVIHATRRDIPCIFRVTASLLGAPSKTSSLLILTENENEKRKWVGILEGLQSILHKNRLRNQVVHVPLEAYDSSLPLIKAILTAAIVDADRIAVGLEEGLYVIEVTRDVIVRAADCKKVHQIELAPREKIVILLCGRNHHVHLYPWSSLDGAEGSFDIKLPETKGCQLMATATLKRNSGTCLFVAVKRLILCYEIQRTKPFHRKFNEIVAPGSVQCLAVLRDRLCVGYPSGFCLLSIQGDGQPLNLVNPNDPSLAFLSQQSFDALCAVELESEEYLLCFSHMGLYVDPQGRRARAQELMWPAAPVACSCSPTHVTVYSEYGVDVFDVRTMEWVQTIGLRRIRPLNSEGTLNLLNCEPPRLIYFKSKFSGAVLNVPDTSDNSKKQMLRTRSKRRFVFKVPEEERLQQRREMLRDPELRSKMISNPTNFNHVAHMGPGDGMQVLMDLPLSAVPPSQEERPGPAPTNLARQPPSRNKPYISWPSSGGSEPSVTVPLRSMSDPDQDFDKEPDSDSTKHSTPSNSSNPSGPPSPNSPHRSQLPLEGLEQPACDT

Row | SMILES | residual activity [1] [%] | residual activity [2] [%] | residual activity [3] [%] | residual activity [4] [%] | residual activity [5] [%] | residual activity [6] [%] | residual activity [7] [%] | residual activity [8] [%] | residual activity [9] [%] | residual activity [10] [%] | residual activity [11] [%] | residual activity [12] [%] | residual activity [13] [%] | residual activity [14] [%] | residual activity [15] [%] | residual activity [16] [%] | residual activity [17] [%] | residual activity [18] [%] | residual activity [19] [%] | residual activity [20] [%]
1 | Cc1nc(-c2ccccc2)c(-c2ccncc2)o1 | 105 | 96 | 99 | 94 | 103 | 77 | 112 | 99 | 110 | 102 | 96 | 101 | 100 | 99 | 88 | 128 | 94 | 106 | 77 | –
2 | O=C1Nc2ccccc2/C1=C1/Nc2ccccc2/C1=N\OCCC(O)CO (stereo unspecified) | – | – | 47 | 10 | 15 | 2 | 62 | 42 | -3 | 4 | 1 | 27 | 3 | 1 | -1 | 45 | 37 | 66 | 44 | 4
3 | c1ccc2c(-c3ccncc3)c[nH]c2c1 | 94 | 60 | – | – | 80 | 54 | 102 | 80 | 97 | 103 | 81 | 61 | 69 | 100 | 73 | – | 68 | 35 | 9 | 89
4 | Cn1cc(/C=C2\C(=O)Nc3ccc(S(N)(=O)=O)cc32)c2ccccc21 | 83 | 87 | 86 | 54 | 56 | 41 | 103 | 25 | 11 | 27 | 6 | 69 | 63 | 22 | 16 | 84 | – | 80 | 72 | 13
5 | N#CC(C#N)=C(N)/C(C#N)=C/c1ccc(O)cc1 | 96 | 84 | 122 | 92 | 91 | 85 | 119 | 82 | – | – | – | 71 | 67 | – | – | – | 138 | – | 50 | –
6 | CN(C)c1ccc(/C=C2\C(=O)Nc3ccccc32)cc1 | 106 | 102 | 116 | 79 | 87 | 57 | 103 | 80 | 74 | 108 | – | 66 | 49 | 51 | 36 | 112 | 107 | 107 | 95 | 95
7 | COc1ccc(CNc2nc(N(CCO)CCO)nc3c2ncn3C(C)C)cc1 | 88 | 83 | 92 | 96 | 88 | 82 | 105 | 84 | 112 | 107 | 104 | 65 | 60 | 90 | 60 | 122 | 85 | 99 | 100 | 74
8 | CCN(CC)C(=O)c1ccc(Nc2nc(OCC3CCCCC3)c3nc[nH]c3n2)cc1 | – | 34 | 100 | 69 | 64 | 23 | 66 | 15 | 5 | 66 | 7 | 63 | 16 | 15 | 0 | 45 | 9 | – | 44 | 36
9 | Nc1nc(Nc2ccc(S(N)(=O)=O)cc2)nn1C(=S)Nc1c(F)cccc1F | 8 | 3 | 81 | 70 | 19 | 21 | 37 | 12 | -3 | 0 | 1 | 0 | 1 | -1 | -1 | 3 | 0 | 6 | 14 | 0
10 | Cc1cncc2cccc(S(=O)(=O)N3CCCN(C(=O)CN)C[C@H]3C)c12 | 89 | 80 | 126 | 54 | 66 | 37 | – | 77 | 75 | – | – | 61 | 71 | 79 | 21 | 84 | 123 | – | 72 | 87
11 | O=C1Nc2ccc(Br)cc2/C1=C\c1cc2c([nH]1)CCCC2 | 98 | – | 111 | 105 | – | 99 | 101 | 80 | 75 | 46 | 61 | – | 77 | 68 | 45 | 104 | 144 | 108 | 102 | 60
12 | Nc1n[nH]c2nnc(-c3c(-c4ccccc4)nn4ccccc34)cc12 | 90 | 79 | 102 | 113 | 93 | 78 | 93 | 56 | 87 | 79 | 91 | – | 15 | 86 | 57 | 78 | 88 | 96 | 101 | 71
13 | Cc1cccc(-c2[nH]c(C(C)(C)C)nc2-c2ccc3c(c2)OCO3)n1 | 83 | 86 | 135 | – | 97 | 104 | – | – | 105 | – | 94 | 79 | 72 | 107 | 97 | – | – | – | – | 102
14 | Ic1cccc(CSc2nnc(-c3ccncc3)o2)c1 | 87 | 82 | 95 | 82 | 65 | 53 | 90 | 92 | 101 | 39 | 15 | 50 | 43 | 69 | 48 | 126 | 100 | 91 | 89 | 106
15 | CC(C)n1cnc2c(NCc3ccccc3)nc(NCCCO)nc21 | 88 | 88 | 110 | 110 | 102 | 97 | 106 | 76 | 102 | 111 | 99 | 77 | 69 | 98 | 82 | 101 | 79 | 90 | 80 | 102
